# Records with an inconclusive call do not appear. Calls of active or inactive are those of the source. The calls were made as follows: active = hit-call score of the fitted dose curve at least 0.9, where 1 is the maximum; inconclusive = response in the unintended direction; inactive = score below 0.9.
# Biological target: Estrogen receptor (Homo sapiens) (UniProt P03372)
# Test: CCTE_Deisenroth_AIME_384WELL_LUC_Inactive: CCTE's 384-well Estrogen Receptor Transactivation Assay without AIME metabolic competence (ERTA luciferase; metabolism negative), Deisenroth Lab (AID 2284038);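 also: VM7Luc4E2 breast cells given medium preincubated 2 h with S9-free microspheres; hits raise estrogen receptor luciferase signal so potencies reflect agonists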
# Description: CCTE_Deisenroth_AIME_384WELL (AIME metabolism assay) is a cell-based, single-readout assay that uses VM7Luc4E2, a human mammary gland/breast cell line, with measurements taken at 24 hour after chemical dosing in a 384-well plate.CCTE_Deisenroth_AIME_384WELL_LUC_Inactive is one of four assay components measured or calculated from the CCTE_Deisenroth_AIME_384WELL assay. It is designed to make measurements of luciferase induction, a form of inducible reporter, as detected with bioluminescence signals by luciferase-coupled ATP quantitation technology.CCTE_Deisenroth_AIME_384WELL_LUC_Inactive is a component of the CCTE_Deisenroth_AIME_384WELL assay that measures the effect of retroftting the VM7Luc ERTA assay with the Alginate Immobolization of Metabolic Enzymes (AIME) metabolism method. AIME is optimized to impart phase I hepatic metabolism using phenobarbital/beta-naphthoflavone induced hepatic S9 from male Sprague Dawley rats. Parent chemicals are incubated for 2 hours in the AIME assay prior to transfer to the VM7Luc ERTA assay plate. […] This endpoint evaluates reporter induction in metabolism negative mode. Using a type of inducible reporter in VM7Luc cells, gain-of-signal activity can be used to understand changes in the reporter gene as they relate to xenobiotic metabolism and the gene ESR1. This assay endpoint, CCTE_Deisenroth_AIME_384WELL_LUC_Inactive, was analyzed in the positive analysis fitting direction relative to 17beta-estradiol as the positive control in the ERTA assay. To generalize the intended target to other relatable targets, this assay endpoint is annotated to the nuclear receptor intended target family, where the subfamily is steroidal.
# The AIME procedure consists of a preparative "pre-stamping" step using a barium chloride/poly-L-lysine (PLL) solution followed by "stamping" the lid in alginate-hepatic S9 (metabolism positive) or alginate-water (metabolism negative) to form microspheres. Once stamping is completed, the AIME lids are placed in duplicate microplates (metabolism positive or negative) containing chemical solutions and incubated for two hours to facilitate metabolic reactions. The conditioned medium, containing parent chemical or metabolites, is then transferred to the cell-based VM7Luc Estrogen Receptor Transactivation Assay (ERTA) for 24 hours. A typical experimental design tests a 10-point concentration series (0.002 - 200 uM) for 8 compounds (96-well format)1 or 32 compounds (384-well format)2 in single technical replicate. AIME assay controls include trans-stilbene (bioactivated control) and ethylparaben (bioinactivated control). ERTA assay plate controls include 17-beta estradiol (positive control) and DMSO (solvent control). Experiments typically comprise a minimum of four experimental replicates (n=4).
# Sequence of Estrogen receptor (Homo sapiens) (P03372 whole entry, looked up): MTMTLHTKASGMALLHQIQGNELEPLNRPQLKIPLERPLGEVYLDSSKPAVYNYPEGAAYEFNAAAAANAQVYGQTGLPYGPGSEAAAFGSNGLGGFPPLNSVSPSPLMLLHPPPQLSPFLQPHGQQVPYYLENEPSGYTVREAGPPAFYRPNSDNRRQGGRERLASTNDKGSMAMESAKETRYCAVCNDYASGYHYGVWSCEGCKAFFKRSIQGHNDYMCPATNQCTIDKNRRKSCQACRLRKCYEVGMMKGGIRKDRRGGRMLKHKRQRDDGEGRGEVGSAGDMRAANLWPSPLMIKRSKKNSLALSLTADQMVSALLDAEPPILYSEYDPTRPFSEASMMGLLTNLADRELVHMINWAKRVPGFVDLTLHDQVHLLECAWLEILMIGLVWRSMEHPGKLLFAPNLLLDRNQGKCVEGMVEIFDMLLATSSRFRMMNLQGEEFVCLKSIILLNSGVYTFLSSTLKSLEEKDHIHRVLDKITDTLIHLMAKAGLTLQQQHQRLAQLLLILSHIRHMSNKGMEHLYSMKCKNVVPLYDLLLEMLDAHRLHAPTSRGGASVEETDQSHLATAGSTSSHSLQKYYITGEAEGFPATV
SMILES,outcome,AC50
COP(=S)(OC)SCn1nnc2ccccc2c1=O,inactive,
CS(=O)(=O)c1cc(C(F)(F)F)ccc1C(=O)c1cnoc1C1CC1,inactive,
CCOC(=O)C(C)OC(=O)c1cc(Oc2ccc(C(F)(F)F)cc2Cl)ccc1[N+](=O)[O-] (centres undefined),inactive,
COc1ccc(-c2ccccc2)cc1NNC(=O)OC(C)C,inactive,
COCC(C)N(C(=O)CCl)c1c(C)csc1C (centres undefined),inactive,
Nc1c(Cl)c(Cl)nc(C(=O)O)c1Cl,,14.3 µM (active)
CC(C)=CC1C(C(=O)OCc2coc(Cc3ccccc3)c2)C1(C)C (centres undefined),inactive,
O=c1n(Cl)c(=O)n(Cl)c(=O)n1Cl,inactive,
COC(=O)NS(=O)(=O)c1ccc(N)cc1,inactive,
CNC(=O)N(C)c1nnc(C(C)(C)C)s1,inactive,
CCSC(=O)N1CCCCCC1,inactive,
COC(=O)NC(=S)Nc1ccccc1NC(=S)NC(=O)OC,inactive,
Cc1ccc(N=CN(C)C=Nc2ccc(C)cc2C)c(C)c1,inactive,
CC(C)N1C(=O)c2ccccc2NS1(=O)=O,inactive,
CC1(C)CON(Cc2ccccc2Cl)C1=O,,73.1 µM (active)
CCC(C)n1c(=O)[nH]c(C)c(Br)c1=O (centres undefined),inactive,
Clc1cccc(C(Cl)(Cl)Cl)n1,inactive,

SMILES,outcome,AC50
COc1cc(OC)nc(NC(=O)NS(=O)(=O)c2ncccc2OCC(F)(F)F)n1,inactive,
CC(C)Nc1nc(Cl)nc(NC(C)C)n1,inactive,
CCOc1nc(F)cc2nc(S(=O)(=O)Nc3c(Cl)cccc3Cl)nn12,inactive,
CC(C)N1C(=O)N(c2ccccc2)CSC1=NC(C)(C)C,inactive,
Cc1cc(C)nc(Nc2ccccc2)n1,inactive,
CCCC(=NOCC)C1=C(O)CC(CC(C)SCC)CC1=O (centres undefined),inactive,
CN=C=S,inactive,
CCOc1nc(C(Cl)(Cl)Cl)ns1,inactive,
O=C(Nc1ccccc1-c1ccc(Cl)cc1)c1cccnc1Cl,inactive,
N#Cc1c(Cl)cccc1Cl,inactive,
CC1(C)C(C=C(Cl)Cl)C1C(=O)OC(C#N)c1cccc(Oc2ccccc2)c1 (centres undefined),,57.9 µM (active)
CCOP(=O)(OCC)Oc1nc(Cl)c(Cl)cc1Cl,inactive,
Nc1cnn(-c2ccccc2)c(=O)c1Cl,inactive,
CCOP(=S)(OCC)Oc1nc(Cl)n(C(C)C)n1,inactive,
COCc1cnc(C2=NC(C)(C(C)C)C(=O)N2)c(C(=O)O)c1 (centres undefined),inactive,
COP(=S)(OC)Oc1ccc([N+](=O)[O-])c(C)c1,inactive,
C=C(C)CN(CC)c1c([N+](=O)[O-])cc(C(F)(F)F)cc1[N+](=O)[O-],inactive,

# From PubChem BioAssay (EPA / NIEHS)
